Z-score data for eight molecules are collected here from PubChem BioAssay.

Assay [1] can be described thus: A549 cell viability effects, profiling panel, calcein-AM fluorescence, 48 h, basal (AID 1162). Conditions: higher = more signal.
Assay [2] can be described thus: adipocyte viability effects, profiling panel, cell-based, 3T3-L1 adipocytes, calcein-AM fluorescence, 48 h, basal (AID 1163). The settings on record: 3T3-L1 adipocytes viability, higher = more signal.
Assay [3] in a line: HepG2 cell viability effects, profiling panel, calcein-AM fluorescence, 48 h, basal (AID 1164). Conditions: higher = more signal.
A short description of assay [4]: MM1S cell viability effects, profiling panel, calcein-AM fluorescence, 48 h, basal (AID 1165).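 Note: viability of MM1S multiple myeloma cells under basal unstimulated conditions.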 The settings on record: higher = more signal.
Assay [5] can be described thus: basal RPMI8226 viability, no added stimulus, profiling panel, cell-based, calcein-AM fluorescence, 48 h, PK04 Diversity Set (AID 1166).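 Note: cells grown under basal conditions without added stimulus.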 The settings on record: RPMI8226 myeloma viability, higher = more signal.
Assay [6] can be described thus: basal HepG2 mitochondrial membrane potential changes, profiling panel, cell-based, JC-1 fluorescence, 24 h, 100 nL compound (AID 1167). The settings on record: higher = more signal.
Assay [7] is described as follows: basal 3T3-L1 adipocyte mitochondrial potential changes, profiling panel, cell-based, JC-1 fluorescence, 3T3-L1 adipocytes, 24 h, 100 nL compound (AID 1168). The settings on record: JC-1 mitochondrial fluorescence, higher = more signal, called active from +8 up or from −8 down.
Assay [8] in a line: basal RPMI8226 mitochondrial membrane potential changes, profiling panel, cell-based, JC-1 fluorescence, 24 h, 100 nL compound (AID 1169). The settings on record: RPMI8226 myeloma, JC-1 mitochondrial potential fluorescence, higher = more signal.
A short description of assay [9]: basal MM1S mitochondrial membrane potential changes, profiling panel, cell-based, JC-1 fluorescence, 24 h, 100 nL compound (AID 1170). Conditions: higher = more signal.
Assay [10] can be described thus: A549 lung cancer cell viability effects, profiling panel, resazurin fluorescence, 24 h, PK04 Diversity Set (AID 1171). The settings on record: higher = more signal, called active from +8 up or from −8 down.

Active and inactive are the calls of the source.
Note: test concentration not given here.

Regarding `C=CCN1Cc2ccccc2[C@@H]2OC(c3ccc(OCCCO)cc3)=N[C@]2(CCS(=O)(=O)c2ccccc2)C1=O`, the z-score in [1] is -0.251; in [2] it was 0.771; in [3] it was 0.574; in assay [4], -1.12; in assay [5], -0.664; in assay [6], -0.187. In addition, the z-score is -0.303 (inactive) in assay [7], -1.06 in [8], -0.181 in assay [9] and 0.315 (inactive) in assay [10].
For `C=C(CCCC)/C(=C/C[C@@H](OC(C)=O)c1ccccc1OCCO)c1cc(C(=O)OC)ccc1OC`, the z-score in assay [1] is 1.83; in assay [2], 0.109; in assay [3], 0.741; in [4], -2.54; in assay [5], -0.354; in assay [6] it was 1.75. Also, the z-score was 0.478 (inactive) in assay [7], -0.118 in assay [8], 0.234 in [9] and 0.873 (inactive) in [10].
As to `C[N+](C)(C)CCCC[C@@H]1NC(=O)[C@@H]2C[C@H](C(=O)NCCCCCCNC(=O)CS)[C@H](c3ccc(O)cc3)N2C1=O`, the z-score in [1] was -0.617; in assay [2], -0.0068; in assay [3], -0.0675; in assay [4] it was -0.14; in assay [5], -0.385; in [6] it was 0.439. In addition, the z-score is -0.888 (inactive) in [7], -0.111 in [8], -0.432 in assay [9] and -0.382 (inactive) in [10].
As for `CCCCCCc1nc(-c2ccc(-c3ccc(Cl)c(Cl)c3)o2)cc2c1[Si](C(C)C)(C(C)C)O[C@H]2c1ccccc1`, the z-score is -0.793 in assay [1]; -0.0866 in [2]; -1.08 in assay [3]; -0.373 in assay [4]; 0.568 in assay [5]; 0.474 in [6]. Also, the z-score in assay [7] was -0.0412 (inactive); in [8], 0.278; in assay [9], -0.284; in assay [10], 1.19 (inactive).
In the case of `CC1CC/C=C\[C@H]2OC34C=CCN(Cc5ccccc5)C(=O)[C@H]3N(C(C)CO)C(=O)[C@@H]4C2C(=O)O1` (stereo not given in full), the z-score in [1] was 0.278; in assay [2], -0.979; in [3], 0.679; in assay [4], 0.998; in [5], -0.182; in assay [6], 0.554. Also, the z-score was 0.219 (inactive) in assay [7], 1.11 in [8], 0.741 in [9] and 0.418 (inactive) in [10].
With `O=C(NC1CC1)[C@@H]1c2ccccc2C(=O)N(C2Cc3ccccc3C2)[C@H]1c1ccc(CO)cc1`, the z-score in [1] is 0.201; in assay [2], 0.526; in assay [3] it was 0.116; in assay [4] it was 0.62; in assay [5], -0.987; in [6], 2.96. Further, the z-score in [7] was 0.832 (inactive); in [8], 0.0519; in [9], 0.339; in assay [10], 0.888 (inactive).
For `COC(=O)[C@@]1(Cc2ccccc2)[C@H]2c3cc(C(=O)N4CCCC4)n(Cc4ccc(O)c(OC)c4)c3C[C@H]2CN1C(=O)c1ccccc1`, the z-score was 0.114 in assay [1]; 0.0713 in [2]; 0.876 in [3]; -1.27 in assay [4]; -1.65 in assay [5]; 0.848 in assay [6]. Moreover, the z-score was -1.63 (inactive) in assay [7], 0.332 in assay [8], -0.601 in assay [9] and -1.5 (inactive) in assay [10].
`O=C1O[C@@H](c2ccccc2)[C@@H](c2ccccc2)N2[C@@H](c3ccccc3OCCO)[C@]3(C(=O)Nc4ccc(C#CC5(O)CCCCCC5)cc43)[C@@H](C(=O)N3CCN(c4ncccn4)CC3)[C@H]12`: the z-score in [1] is -0.643; in [2], 1.46; in [3], 0.11; in assay [4], -1.22; in assay [5], -2.29; in assay [6] it was -0.457. Further, the z-score is 0.821 (inactive) in assay [7], -1.04 in assay [8], -0.796 in assay [9] and -0.697 (inactive) in assay [10].
